Laboratory results published in PubChem BioAssay (EPA / NIEHS).
Several values for one entry are separate records, joined by “and”; a condition that tells them apart may be missing. Equal values may be shown once. Records with an inconclusive call do not appear. Where a structure was tested more than once in an assay, its records may differ in their call. Activity calls are given as the source filed them. The calls were made as follows, unless noted: active = hit-call score of the fitted dose curve at least 0.9, where 1 is the maximum; inactive = score below 0.9.

How the values were obtained:
[1] = ATG_TCF_b_cat_CIS: Attagene CIS-FACTORIAL HepG2 Assay for human T-Cell-Factor with beta-catenin (TCF/b-cat) (AID 2282965); conditions: HepG2 TCF/beta-catenin cis-reporter transcription, actives raise or lower the signal
Procedure, shortened: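 Endogenous TCF/LEF activity read as reporter transcript level via RT-PCR and capillary electrophoresis fluorescence in transfected HepG2, 24 h exposure; gain or loss of signal fitted against DMSO controls.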

[2] = ATG_TAL_CIS: Attagene CIS-FACTORIAL HepG2 Assay for human TAL Basal Promoter (AID 2282966); conditions: HepG2 Attagene cis-factorial TAL promoter reporter; actives raise or lower the signal;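 also: background control endpoint measuring basal TAL promoter reporter mRNA not a specific factor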
Procedure, shortened: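 Transiently transfected HepG2 (cis-regulated reporter units), 24 h treatment, mRNA read by fluorescent CE after RT-PCR; bidirectional fit, DMSO baseline.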

[3] = ATG_TGFb_CIS: Attagene CIS-FACTORIAL HepG2 Assay for human Transforming Growth Factor (TGF) (AID 2282967); conditions: HepG2 Attagene CIS TGFb reporter, mRNA transcription; actives raise or lower the signal
Procedure, shortened: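 HepG2 cells transiently transfected with cis-promoter-driven multiple reporter units measure endogenous TF activity; reporter mRNA quantified at 24 h by RT-PCR, FAM labeling, HpaI digestion and capillary electrophoresis. Bidirectional fit vs DMSO.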

[4] = target: X-box-binding protein 1 (Homo sapiens) (UniProt P17861); assay: ATG_Xbp1_CIS: Attagene CIS-FACTORIAL HepG2 Assay for human X-box Binding Protein 1 (XBP1) (AID 2282972); conditions: HepG2 XBP1 cis-element reporter, Attagene multiplex; actives raise or lower the signal
Procedure, shortened: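 Multiplexed cis-reporter readout in transfected HepG2 liver cells. Exposure lasted 24 hours. Activity in either direction was fitted against DMSO as negative control and baseline.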

[5] = target: Estrogen-related receptor gamma (Homo sapiens) (UniProt P62508); assay: ATG_ERRg_TRANS: Attagene TRANS-FACTORIAL HepG2 Assay for human Estrogen-Related Receptor gamma (ERRg) (AID 2282977; active = hit-call score of the fitted dose curve at least 0.9, where 1 is the maximum;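 also: hits increase reporter signal over DMSO so potencies reflect activators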); conditions: HepG2 Attagene TRANS reporter, ERRg transactivation
Procedure, shortened: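 Induction of reporter transcripts through a chimeric NR-Gal4 protein is quantified in transfected human HepG2 liver cells after 24 h chemical exposure, using RT-PCR with capillary electrophoresis detection and DMSO as baseline.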

[6] = ATG_VDRE_CIS: Attagene CIS-FACTORIAL HepG2 Assay for human Vitamin D Receptor Element (VDRE) (AID 2282968); conditions: HepG2 VDRE cis-reporter transcription, actives raise or lower the signal
Procedure, shortened: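 Readout is VDRE-driven reporter mRNA reflecting endogenous factor activity in human HepG2 cells, sampled 24 h post-dose. Quantification used labelled RT-PCR products separated by capillary electrophoresis; bidirectional analysis relative to DMSO.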

[7] = target: Estrogen receptor (Homo sapiens) (UniProt P03372); assay: ATG_ERa_TRANS: Attagene TRANS-FACTORIAL HepG2 Assay for human Estrogen Receptor alpha (ERa) (AID 2282970; active = hit-call score of the fitted dose curve at least 0.9, where 1 is the maximum); conditions: HepG2 Attagene TRANS ERa GAL4 reporter, mRNA
Procedure, shortened: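 One of 30 multiplexed endpoints from a HepG2 TRANS system, this one reports ERa-Gal4-driven reporter mRNA. Transcripts were quantified 24 hours post-dosing by fluorescent RT-PCR and capillary electrophoresis, with activity scored as induction over DMSO.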

[8] = target: Steroid hormone receptor ERR1 (Homo sapiens) (UniProt P11474); assay: ATG_ERRa_TRANS: Attagene TRANS-FACTORIAL HepG2 Assay for human Estrogen-Related Receptor alpha (ERRa) (AID 2282971; active = hit-call score of the fitted dose curve at least 0.9, where 1 is the maximum); conditions: HepG2 Attagene TRANS reporter, ERRa transactivation
Procedure, shortened: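 HepG2 cells transiently transfected with multiplexed GAL4-UAS reporter units reading chimeric ERRa-Gal4 activity; 24 h compound exposure. Reporter mRNA measured by RT-PCR, 6-FAM labelling, HpaI digest and capillary electrophoresis; gain of signal fitted versus DMSO baseline.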

[9] = ATG_M_19_TRANS: Attagene TRANS-FACTORIAL HepG2 Assay for M19 Transcription Factor (Internal Marker) (AID 2282974; active = hit-call score of the fitted dose curve at least 0.9, where 1 is the maximum); conditions: HepG2 Attagene TRANS-FACTORIAL M19 internal marker reporter
Procedure, shortened: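 Gain-of-signal in reporter mRNA, relative to DMSO, was scored from capillary electrophoresis fluorescence. HepG2 cells carried transiently transfected multiple reporter transcription units and were incubated with test chemicals for 24 h.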

[10] = ATG_GAL4_TRANS: Attagene TRANS-FACTORIAL HepG2 Assay for GAL4 (Internal Marker) (AID 2282976; active = hit-call score of the fitted dose curve at least 0.9, where 1 is the maximum); conditions: HepG2 Attagene TRANS GAL4 internal marker reporter
Procedure, shortened: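 HepG2 cells transiently transfected with multiplexed GAL4-UAS reporter constructs were dosed for 24 h. Reporter mRNA was measured by RT-PCR, 6-FAM primer extension, HpaI digestion and capillary electrophoresis, and gain of signal was fitted relative to DMSO.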

Measured: AC50

Sequence of Steroid hormone receptor ERR1 (Homo sapiens) (P11474 whole entry, looked up, the tested form may be a part): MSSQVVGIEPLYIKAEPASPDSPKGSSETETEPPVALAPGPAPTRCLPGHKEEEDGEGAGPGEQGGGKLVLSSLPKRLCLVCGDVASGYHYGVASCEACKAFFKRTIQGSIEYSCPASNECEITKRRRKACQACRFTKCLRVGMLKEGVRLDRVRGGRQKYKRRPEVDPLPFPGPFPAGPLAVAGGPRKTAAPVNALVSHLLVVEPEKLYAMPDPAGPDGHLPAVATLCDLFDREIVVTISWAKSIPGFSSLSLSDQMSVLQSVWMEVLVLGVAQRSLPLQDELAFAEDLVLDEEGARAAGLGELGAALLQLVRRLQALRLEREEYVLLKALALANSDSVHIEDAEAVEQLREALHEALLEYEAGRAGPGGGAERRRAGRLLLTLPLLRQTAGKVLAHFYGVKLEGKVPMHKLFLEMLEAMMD
Sequence of Estrogen-related receptor gamma (Homo sapiens) (P62508 whole entry, looked up, the tested form may be a part): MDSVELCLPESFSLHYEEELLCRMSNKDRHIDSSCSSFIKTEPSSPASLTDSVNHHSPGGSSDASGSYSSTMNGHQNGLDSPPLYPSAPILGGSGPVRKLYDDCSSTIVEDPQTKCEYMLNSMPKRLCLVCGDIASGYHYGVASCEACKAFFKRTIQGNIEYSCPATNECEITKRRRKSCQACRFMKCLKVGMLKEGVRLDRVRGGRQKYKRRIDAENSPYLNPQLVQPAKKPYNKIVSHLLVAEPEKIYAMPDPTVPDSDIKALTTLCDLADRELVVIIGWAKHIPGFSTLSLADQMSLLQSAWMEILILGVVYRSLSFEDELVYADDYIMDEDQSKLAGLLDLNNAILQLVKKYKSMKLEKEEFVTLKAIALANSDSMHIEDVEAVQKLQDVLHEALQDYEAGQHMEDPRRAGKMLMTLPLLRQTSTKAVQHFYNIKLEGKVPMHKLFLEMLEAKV
Sequence of X-box-binding protein 1 (Homo sapiens) (P17861 whole entry, looked up): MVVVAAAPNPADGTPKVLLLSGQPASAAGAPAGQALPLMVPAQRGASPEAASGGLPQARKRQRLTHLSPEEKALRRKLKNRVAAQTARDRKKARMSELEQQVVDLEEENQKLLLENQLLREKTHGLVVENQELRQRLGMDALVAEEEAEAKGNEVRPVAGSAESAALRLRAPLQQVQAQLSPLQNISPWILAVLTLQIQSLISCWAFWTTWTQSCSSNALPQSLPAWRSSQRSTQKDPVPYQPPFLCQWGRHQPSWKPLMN
Sequence of Estrogen receptor (Homo sapiens) (P03372 whole entry, looked up, the tested form may be a part): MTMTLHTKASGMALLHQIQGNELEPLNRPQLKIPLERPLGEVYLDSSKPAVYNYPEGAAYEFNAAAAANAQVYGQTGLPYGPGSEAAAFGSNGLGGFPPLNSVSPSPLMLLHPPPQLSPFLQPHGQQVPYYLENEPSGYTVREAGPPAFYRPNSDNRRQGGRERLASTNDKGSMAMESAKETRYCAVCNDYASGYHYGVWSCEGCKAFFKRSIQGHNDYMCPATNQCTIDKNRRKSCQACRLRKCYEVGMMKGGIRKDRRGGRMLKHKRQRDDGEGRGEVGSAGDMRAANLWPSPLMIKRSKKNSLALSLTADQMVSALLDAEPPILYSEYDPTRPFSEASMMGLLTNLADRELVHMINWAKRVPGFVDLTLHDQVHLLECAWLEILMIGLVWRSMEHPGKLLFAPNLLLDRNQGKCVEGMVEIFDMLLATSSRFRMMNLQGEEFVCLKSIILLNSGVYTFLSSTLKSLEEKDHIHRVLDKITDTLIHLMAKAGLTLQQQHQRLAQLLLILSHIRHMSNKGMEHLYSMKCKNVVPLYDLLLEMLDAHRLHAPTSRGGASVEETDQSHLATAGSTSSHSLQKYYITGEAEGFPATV

OC[C@H]1O[C@@](CO)(O[C@H]2O[C@H](CO)[C@@H](O)[C@H](O)[C@H]2O)[C@@H](O)[C@@H]1O
inactive: [1] | [2] | [3] | [4] | [5]

OCCC(F)(F)C(F)(F)C(F)(F)C(F)(F)F
not listed: [2]
inactive: all other assays above

c1ccc2ncccc2c1
inactive: [1] | [2] | [3] | [7] | [4]

O=c1[nH]cnc2c1ncn2[C@H]1CC[C@@H](CO)O1
inactive: [1] | [2] | [3] | [4] | [9] | [5]

OCC(CO)(CO)CO
inactive: [1] | [3] | [6] | [7] | [4] | [9]

COc1cc2c(c(OC)c1OC)-c1ccc(OC)c(=O)cc1[C@@H](NC(C)=O)CC2
inactive: [2] | [3] | [6] | [4]
active: [1] 0.348 µM

O=C(Cl)C(F)(F)C(F)(F)C(F)(F)C(=O)Cl
not listed: [2]
inactive: all other assays above

S=P(N1CC1)(N1CC1)N1CC1
inactive: [1] | [3] | [6] | [7] | [8] | [4] | [9] | [10] | [5]
active: [6] 17 µM and 27.4 µM

NCC(F)(F)C(F)(F)C(F)(F)C(F)(F)F
not listed: [2] | [5]
inactive: all other assays above

C[Si](C)(C)C(F)(F)C(F)(F)C(F)(F)F
not listed: [2]
inactive: all other assays above

CC(C)C(=O)Nc1ccc([N+](=O)[O-])c(C(F)(F)F)c1
active: [4] 27 µM
not listed: [6] | [8] | [10]
inactive: all other assays above

CCCCCCCC1CCC(=O)O1 (stereo not drawn)
inactive: [1] | [2] | [3] | [7] | [4] | [9]

Cc1ncc([C@@H](CCCCCCc2ccc3c(n2)NCCC3)CC(=O)O)cn1
not listed: [5] | [7] | [8]
inactive: all other assays above

O=C(O)[C@H](O)[C@@H](O)C(=O)O
inactive: [1] | [2] | [3] | [8] | [4] | [10]

FC(F)(F)C(F)(F)C(F)(F)C(F)(F)C(F)(F)C(F)(F)I
active: [7] 13.7 µM and 17 µM
not listed: [2]
inactive: all other assays above

CCCCN1C(=O)[C@@H]([C@H](O)C2CCCCC2)NC(=O)C12CCN(Cc1ccc(Oc3ccc(C(=O)O)cc3)cc1)CC2
inactive: [3] | [7] | [4] | [10]
active: [1] 52.5 µM | [2] 21.9 µM

CCCc1ccccc1
inactive: [1] | [2] | [3] | [6] | [4] | [10]

Cn1cc[nH]c1=S
inactive: [1] | [2] | [3] | [6] | [4] | [10]

O=C(N[C@H](CO)[C@H](O)c1ccc([N+](=O)[O-])cc1)C(Cl)Cl
not listed: [5] | [6] | [8]
inactive: all other assays above

NC(=O)N(O)[C@@H]1COc2cc(OCc3ccccc3)ccc21
inactive: [1] | [3] | [6] | [7] | [4] | [10]

COc1cc(C(C)C)c2c(c1)S(=O)(=O)N(COc1cc(=O)n3cccc(OCCN4CCCCC4)c3n1)C2=O
inactive: [3] | [9]
active: [1] 4.04 µM | [6] 5.67 µM | [7] 2.75 µM | [4] 6.56 µM

c1ccc(C(O[C@@H]2CCCN(CCc3ccc4c(c3)OCO4)C2)c2ccccc2)cc1
inactive: [1] | [3]
active: [7] 1.76 µM | [4] 20.9 µM

C=CN1CCCC1=O
inactive: [1] | [3] | [7] | [4]

CCOC(N)=O
inactive: [1] | [3] | [7] | [4] | [10]

OCCOCCOCCO
inactive: [1] | [3] | [6] | [7] | [4] | [9]

c1ccc2c(c1)-c1cccc3c1c-2cc1ccccc13
not listed: [2] | [5] | [8]
inactive: all other assays above

CCn1nc(C)c2c1C(=O)NCC(c1ccc(O)cc1)=N2
inactive: [1] | [3] | [6] | [7] | [4] | [10]

CCN(CC)C(=S)SSC(=S)N(CC)CC
inactive: [3] | [7] | [9]
active: [1] 118 µM | [6] 117 µM | [4] 139 µM

CCCC(CCC)C(=O)O
not listed: [2] | [5] | [8]
inactive: all other assays above

CCCCCCCCCCCCCCO
inactive: [1] | [3] | [6] | [7] | [4] | [9]

O=C(O)c1ccc2c(c1)nc(C(=O)NC1CCN(C3CC3)CC1)n2Cc1cc(-c2ccc(Cl)s2)on1
inactive: [1] | [3] | [7] | [4] | [10]

CC1(C)C(=O)N(Cl)C(=O)N1Cl
inactive: [1] | [3] | [6] | [4] | [9]

CC(C)CC(C)O (stereo not drawn)
inactive: [1] | [3] | [6] | [4] | [9] | [10]

OCCNCCO
not listed: [2] | [7] | [9]
inactive: all other assays above

O=S1(=O)CCCO1
inactive: [1] | [3] | [6] | [4] | [10]

NC(=O)NN=Cc1ccc([N+](=O)[O-])o1
inactive: [1] | [3] | [6] | [4]

O=C(NO)C1(NS(=O)(=O)c2ccc(Oc3ccc(F)cc3)cc2)CCOCC1
inactive: [1] | [3] | [6] | [7] | [4] | [5]

CCCCOC(=O)c1ccccc1
inactive: [1] | [3] | [6] | [4]

CCc1cccc(CC)c1N
inactive: [1] | [3] | [7] | [4] | [10]

O=C(O)c1cccc(C(=O)O)c1
inactive: [1] | [3] | [4] | [9] | [10]

CCOc1ccc2[nH]cc(C(=O)NCc3ccccc3)c(=O)c2n1
active: [6] 27.6 µM
not listed: [2] | [8] | [9]
inactive: all other assays above

NC(=O)N1c2ccccc2C=Cc2ccccc21
inactive: [1] | [3] | [7] | [4] | [10]

Cc1nccn1-c1ccc(Sc2cccc(C3(C(N)=O)CCOCC3)c2)cc1
inactive: [3] | [7] | [5]
active: [1] 6.41 µM | [6] 4.16 µM | [4] 1.57 µM

CCCCCCOC(=O)CC(CC(=O)OCCCCCC)(OC(=O)CCC)C(=O)OCCCCCC
inactive: [1] | [3] | [6] | [8] | [4] | [10]

OCc1ccccc1
not listed: [2] | [7]
inactive: all other assays above

NC(N)=O
inactive: [1] | [3] | [4] | [9] | [10]

OC[C@H]1O[C@@H]2O[C@H]3[C@H](O)[C@@H](O)[C@@H](O[C@H]4[C@H](O)[C@@H](O)[C@@H](O[C@H]5[C@H](O)[C@@H](O)[C@@H](O[C@H]6[C@H](O)[C@@H](O)[C@@H](O[C@H]7[C@H](O)[C@@H](O)[C@@H](O[C@H]1[C@H](O)[C@H]2O)O[C@@H]7CO)O[C@@H]6CO)O[C@@H]5CO)O[C@@H]4CO)O[C@@H]3CO
inactive: [1] | [3] | [6] | [4]
